# Compound activity deposited in PubChem by National Center for Advancing Translational Sciences (NCATS).
# Most compounds without a hit are left out; they make up all but 8.9% or so of the library.
# D3 antag – qHTS of D3 Dopamine Receptor Antagonist: qHTS; D(3) dopamine receptor (Homo sapiens), P35462; D3R cells, DiscoveRx beta-arrestin luminescence, antagonist mode; hits give low values; max response, negative = inhibition, %; hit rate 2.5% among 360,000; AID 652054, 2013; in the data active means max response below about -50%; inconclusive means no clear call, values can overlap the other calls; further: on the % scale 0 is the no-effect control and ±100 the full control effect
# Target sequence (P35462 whole entry, looked up): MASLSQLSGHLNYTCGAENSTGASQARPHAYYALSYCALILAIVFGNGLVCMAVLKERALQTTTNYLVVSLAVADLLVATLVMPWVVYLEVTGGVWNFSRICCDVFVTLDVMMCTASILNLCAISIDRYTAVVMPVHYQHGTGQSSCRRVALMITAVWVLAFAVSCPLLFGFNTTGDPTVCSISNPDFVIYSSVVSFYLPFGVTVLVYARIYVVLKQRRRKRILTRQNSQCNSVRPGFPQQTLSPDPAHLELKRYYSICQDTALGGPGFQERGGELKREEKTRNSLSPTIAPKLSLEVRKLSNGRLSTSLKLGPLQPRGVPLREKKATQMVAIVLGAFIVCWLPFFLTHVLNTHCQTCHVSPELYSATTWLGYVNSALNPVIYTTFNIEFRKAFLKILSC
#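 Cells plated overnight at 1500 cells/well, then exposed to library compounds with dopamine controls for 90 minutes at 37 degrees C. DiscoveRx reagent added for 30–60 minutes at room temperature; luminescence read, quantitative HTS format.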
# KB-3-1 tox – qHTS assay for MDR1-selective chemotherapeutics: Primary screen using the parental adenocarcinoma cell KB-3-1. AID 1347075, 2019. KB-3-1 viability, CellTiter-Glo ATP luminescence, 72 h. hit rate 1.4% among 400,000. Potency, µM (titrated, usually from 46.1 µM), actives largely listed as cytotoxic; further: potency means the concentration at half of the fitted maximal effect; on the % scale 0 is the no-effect control and ±100 the full control effect; nearly all actives have a fitted effect of over 60% in size
#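 Cytotoxicity in the drug-sensitive parental line KB-3-1 was scored as loss of CellTiter-Glo luminescence following 72 h incubation with compound. Values come from curve fitting of normalized concentration-response data.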
# KB-V1 MDR tox – qHTS assay for MDR1-selective chemotherapeutics: Primary screen using the drug-selected MDR subline cells KB-V1; KB-V1 MDR cells viability, CellTiter-Glo, 72 h; Potency, µM (highest dose often 46.1 µM), hits mostly cytotoxic; hit rate 3.4% among 400,000; further: potency means the concentration at half of the fitted maximal effect; on the % scale 0 is the no-effect control and ±100 the full control effect; nearly all actives have a fitted effect of over 60% in size
#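 KB-V1, DMEM (no phenol red) + 10% FBS; cpd pin-transferred, titration series; 72 h, 37 degrees C; CellTiter-Glo, luminescence. Data normalized, curve-fit.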
# MCF10A rerep – A quantitative high throughput screen for small molecules that induce DNA re-replication in MCF 10a normal breast cells | MCF 10A DNA re-replication, Hoechst nuclear intensity, 48 h | Potency, µM (top dose mostly 46.1 µM), without a hit: top-dose activity, positive = re-replication, most hits filed as activators | hit rate 2.9% among 350,000; further: potency means the concentration at half of the fitted maximal effect; % of control where 0% means no effect; nearly all actives have a fitted effect of over 50% in size
# SW480 rereplic – A quantitative high throughput screen for small molecules that induce DNA re-replication in SW480 colon adenocarcinoma cells; SW480 DNA re-replication, Hoechst DNA content imaging, 48 h; Potency, µM (doses to about 46.1 µM), for the others: at the top dose re-replication activation, actives largely listed as activators; hit rate 1.8% among 340,000; AID 624297, 2012; further: potency means the concentration at half of the fitted maximal effect; % of control where 0% means no effect; nearly all actives have a fitted effect of over 55% in size
#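 Image-based read-out: total Hoechst fluorescence of nuclei (405 nm excitation, 500-530 nm emission), with hits raising the fraction of high-intensity nuclei. SW480 colon cells incubated 48 hr with compounds at 37 C.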
# D3 ag – qHTS of D3 Dopamine Receptor Agonist: qHTS | D(3) dopamine receptor (Homo sapiens), P35462 | D3R DiscoveRx beta-arrestin cells, luminescence, 90 min | max activation, % | hit rate 0.58% among 410,000 | AID 652048, 2013; in the data active means max activation above about 30%; further: 0% is about no effect
#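 Agonist-mode cell screen: cells plated at 1500/well and incubated overnight at 37 °C, then exposed to library compounds for 90 min at 37 °C. Detection reagent was added for 30–60 min at room temperature, and luminescence was read.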
# * = called active by the depositor; i = inactive; ? = inconclusive; . = no result given; [ ] = remark or other dose. Unless noted, the call rests on the fitted dose curve; in most records, active means well fitted curve in the direction sought with a large enough effect; inconclusive means small, poorly fitted or top-dose-only effect, or another doubt; inactive means no such curve, though single readings can be large; an effect the other way counts as inactive or inconclusive.
SMILES,D3 antag,KB-3-1 tox,KB-V1 MDR tox,MCF10A rerep,SW480 rereplic,D3 ag
Cc1ccc(C)c(NC(=O)Cn2c(=O)n(Cc3ccc4c(c3)OCO4)c(=O)c3ccccc32)c1,.,i,i,.,.,3.6
Cc1noc(C)c1CSc1nc2ccccc2c(=O)n1-c1ccc(F)cc1F,-3.9,7.31µM*,20.6µM*,13µM*,?,0.5
Nc1nonc1-n1nnc(C(=O)N/N=C/C=C/c2ccccc2)c1CSC1=NCCS1,-50.1*,i,i,?,?,5.0
Cc1cc(C)c(-c2csc(NC(=O)/C=C/c3cccs3)n2)c(C)c1,-9.7,?,5.17µM*,?,?,-9.7
O=C(Oc1cccccc1=O)c1ccccc1,-2.1,i,?,?,18.4µM*,2.7
O=C(Nc1ccc(Oc2ccccc2)cc1)C1CC1,-5.1,?,i,-2.0%,4.5%,1.2
Cc1ccccc1OCc1occc1C(=O)Nc1cccc(-n2cnnn2)c1,-3.2,16.4µM*,?,-5.6%,-2.5%,-18.5
CC(C)OCCCNC(=O)c1c(N)n(/N=C/c2ccccn2)c2nc3ccccc3nc12,-2.5,i,?,4.11µM*,20.6µM*,2.6
CCOc1ccc(NC(=O)Cn2c(=O)cc(C)c3c(C)nn(-c4ccc(CC)cc4)c32)cc1,.,i,i,.,.,-15.0
CCOc1ccc(C(=O)OCC(=O)Nc2cccnc2Cl)cc1OCC,4.3,i,18.4µM*,-1.7%,-7.4%,12.6
Cc1ccc(NC(=O)Nc2c(C)n(C)n(-c3ccccc3)c2=O)c(Cl)c1,.,i,?,.,.,7.0
C/C=C(/C)C(=O)OC(C)(C)[C@@H]1Cc2c(ccc3ccc(=O)oc23)O1,-154.4*,i,i,19.8%,-1.1%,-106.4
COc1ccccc1N1CCN(C(=O)CCc2ccccc2)CC1,6.4,i,i,-8.3%,89.0%,5.0
CCCCn1c(NC(=O)c2ccccc2)c(C#N)c2nc3ccccc3nc21,47.0,?,5.17µM*,0.7%,-1.5%,12.8
Oc1ccccc1-c1cc(C(F)(F)C(F)F)nc(-c2ccccc2)n1,1.4,i,i,?,16.0%,12.6
COc1cc(C#Cc2c(-c3cncn3C)n(C)c3ccc(-c4cc(OC)c(OC)c(OC)c4)cc23)cc(OC)c1,104.2,11.6µM*,?,-0.4%,?,19.7
O=S(=O)(Nc1ccc(F)c(C(F)(F)F)c1)c1ccc(N2CCCCS2(=O)=O)cc1,.,i,i,.,.,6.0
CC(C)n1c(O)c(N=NC(=O)C2COc3ccccc3O2)c2ccccc21 (configuration not stated),0.3,i,16.4µM*,13µM*,?,-17.9
NC(=O)COC(=O)c1ccccc1Nc1ccc(SC(F)F)cc1,0.0,i,i,23.1µM*,-4.3%,-22.0
CCOC(=O)c1sc(NC(=S)NC(=O)C2CCCC2)cc1C,6.8,i,i,8.7%,-0.4%,8.8
Cc1ccc(C)c(N2CCN(C(=O)c3cc(S(=O)(=O)N4CCCCCC4)cn3C)CC2)c1,.,i,i,.,.,2.6
COc1cccc(CN(C)S(=O)(=O)c2ccccc2Br)c1,-5.7,i,i,5.9%,9.4%,2.4
CCOC(=O)N1CCN(C(=O)c2ccc(S(=O)(=O)Nc3ccc(C)cc3)cc2)CC1,13.6,7.31µM*,10.3µM*,-3.0%,-2.5%,3.6
O=C1CC(C(=O)N(c2cccc(F)c2)C(C(=O)NC2CCCC2)c2ccccn2)CS1 (configuration not stated),7.1,i,i,-1.8%,-0.2%,2.3
COc1ccc(C)cc1NC(=O)CSc1nnc(-c2ccc(Br)cc2)o1,13.9,i,i,13µM*,20.3%,4.1
SMILES,D3 antag,KB-3-1 tox,KB-V1 MDR tox,MCF10A rerep,SW480 rereplic,D3 ag
O=C(N/N=C/c1ccsc1)c1cc(-c2cccs2)nc2ccccc12,5.5,?,13µM*,5.8µM*,6.51µM*,-29.1
CC(=O)Oc1ccc(N(c2ccccc2)S(=O)(=O)c2ccc(C)cc2)cc1,6.8,?,14.6µM*,?,?,-8.7
N#Cc1c(NC(=O)c2ccccc2)sc2c1CCC2,-28.2,16.4µM*,4.61µM*,?,10µM*,-4.0
Cc1occc1C(=O)NNC(=O)CN1C(=O)NC2(CCCCC2)C1=O,-15.8,i,i,1.9%,-1.5%,-11.5
Cc1ccc(OCCSCc2nnc(NC(=O)Nc3cccc(Cl)c3)s2)cc1,4.1,5.8µM*,?,?,-2.1%,6.5
O=C(COC(=O)CC1c2ccccc2CCN1S(=O)(=O)c1ccc(F)cc1)Nc1ccccc1 (configuration not stated),-4.8,i,i,-8.4%,-2.7%,-5.7
CCC(CC)NC(=O)c1cc2c(C)nn(Cc3ccccc3Cl)c2s1,10.9,?,14.6µM*,?,?,-9.0
Nc1ccc(C(=O)N/N=C\c2cc(N=Nc3cccc4ccccc34)ccc2O)cc1,-94.9*,?,?,423.2%[0.0737 µM],?,-3.3
O=C(c1cnc(N2CCN(c3ncccn3)CC2)c2ccccc12)N1CCN(c2ccccn2)CC1,16.8,i,20.6µM*,?,-6.6%,7.6
COc1cccc(N2CCc3c(C)nc4ccc(Cl)cc4c32)c1,10.9,?,16.4µM*,?,?,-12.4
CCOC(=O)c1c(C)n(OCc2ccccc2)c2ccc3c(no[n+]3[O-])c12,20.8,i,?,-24.6%,6.5%,1.8
COc1ccccc1CNc1ncnc2c1nc1n2CCCC1,.,i,?,.,.,-3.5
FC(F)Sc1ccc(-n2c(-c3ccc(Cl)cc3)c[n+]3c2CCC3)cc1,-26.6,?,i,?,17.8%,-5.0
CCC(C(=O)NCCc1ccccc1)n1nc(C)c2sc3ccccc3c2c1=O (configuration not stated),.,i,?,.,.,-16.0
COCCn1c(C)cc(O)c(C(c2ccc(F)cc2)N2CCN(c3ccccc3)CC2)c1=O (configuration not stated),.,i,i,.,.,-15.9
CC(C)c1ccccc1NC(=O)Nc1nnc([C@H]2C[C@H](O)[C@@H](CO)O2)s1,-15.1,0.0012µM*,i,.,.,-3.3
